In PubChem BioAssay (NCI):
Compounds without any hit were thinned out: in the full panel of roughly 83,000, 20% have a hit.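 Single-concentration screen, 48 h exposure, 96-well plates. Endpoint: percent growth. Below 10 = active.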 A number with no mark means an inactive call. Active and inactive are the calls of the source.

Assays:
Assay in all cases: NCI-60 one-dose screen, 48 h (100 = growth as untreated, 0 = no growth, -100 = all killed)
Settings in all cases: 10 µM unless noted
SR leukemia = test system: SR leukemia
RPMI-8226 leukemia = test system: RPMI-8226 leukemia
OVCAR-8 ovarian = test system: OVCAR-8 ovarian
OVCAR-5 ovarian = test system: OVCAR-5 ovarian
OVCAR-4 ovarian = test system: OVCAR-4 ovarian
SK-OV-3 ovarian = test system: SK-OV-3 ovarian
IGROV1 ovarian = test system: IGROV1 ovarian
OVCAR-3 ovarian = test system: OVCAR-3 ovarian
HS 578T breast = test system: HS 578T breast
NCI/ADR-RES ovarian = test system: NCI/ADR-RES ovarian

| Compound | growth (SR leukemia) | growth (RPMI-8226 leukemia) | growth (OVCAR-8 ovarian) | growth (OVCAR-5 ovarian) | growth (OVCAR-4 ovarian) | growth (SK-OV-3 ovarian) | growth (IGROV1 ovarian) | growth (OVCAR-3 ovarian) | growth (HS 578T breast) | growth (NCI/ADR-RES ovarian) |
| --- | --- | --- | --- | --- | --- | --- | --- | --- | --- | --- |
| CCOc1nc(-c2ccccc2)cc2c(O)c(C(=O)N/N=C/c3ccccc3)[nH]c(=O)c12 | 95.2% | 97.6% | 106% | 111% | 119% | 109% | 36% | 103% | 104% | 104% |
| COc1ccccc1NC(=O)N=Nc1c(O)[nH]c2ccccc12 | 83.9% | 84.8% | 92.9% | 86.7% | 105% | 97.8% | 82% | 107% | 87.8% | 94.1% |
| Oc1c(I)cc(I)cc1CNCc1ccccn1 | 22.1% | 30.9% | 13.8% | 61.9% | 22.8% | 28% | 24.4% | 20.3% | 57.9% | 10.3% |
| Nc1nc(N)c(-c2ccc(Cl)c(Cl)c2)c(CBr)n1 | 62.1% | 80.2% | 75.6% | 55.3% | 107% | 99% | 47.5% | 106% | 91.9% | 58.2% |
| COc1cc2oc(-c3cccc(NC(=O)c4ccccc4)c3)cc(=O)c2c(OC)c1OC | 31.6% | 26.6% | 61% | 100% | 81.7% | 104% | 78.4% | 84.2% | 97.2% | 74.5% |
| Nc1nc(-c2ccc(Cl)cc2)nc2c1sc(=S)n2-c1ccccc1 | -17.8% (active) | 45.5% | 32.4% | 62.6% | -20.1% (active) | 23.4% | 44.9% | 40.2% | 19.9% | 43.8% |
| O=C1NC2(Nc3ccccc31)C(=O)Nc1c(Cl)cc(Cl)cc12 (stereo not given) | 93.2% | 105% | 102% | 115% | 98.9% | 107% | 91.5% | 118% | 100% | 108% |
| O=C1Nc2ccccc2/C1=C/c1cccn1CCCCn1c2ccccc2c(=O)c2ccccc21 | 80.1% | 33.5% | 58.8% | 77.9% | 65.8% | 94.6% | 77.3% | 86.7% | 86.3% | 73.9% |
| COc1ccc(NC2=C(I)C(=O)c3ncccc3C2=O)cc1 | 6.66% (active) | 4.44% (active) | 8.5% (active) | -62.8% (active) | -88.3% (active) | 50% | -43.9% (active) | -10.1% (active) | -15.9% (active) | 0.698% (active) |
| CN1C(=O)/C(=C\c2c(Cl)cccc2Cl)c2ccccc21 | 34.3% | 84.2% | 94.1% | 98.6% | 87.9% | 99.2% | 92.1% | 95.4% | 81.7% | 80.1% |
| COc1ccc(-c2nc3c(ncc4ccc(=O)[nH]c43)s2)cc1 | 45.5% | 69.2% | 83.9% | 90% | 98.8% | 102% | 67.5% | 85.5% | 88% | 74.6% |
| Nc1n[nH]c2cccc(C#Cc3cccc(C(=O)Nc4cc(C(F)(F)F)cc(C(F)(F)F)c4)c3)c12 | 49.7% | 52.6% | 82.9% | 75.9% | 85.4% | 109% | 45.7% | 90.6% | 54.9% | 74.2% |
| O=C1c2ccccc2-c2c1c1c(=O)[nH]c3ccccc3c1n2Cc1ccccc1 | 55.4% | 80.3% | 63.2% | 56.5% | 35% | 76.3% | 71.5% | 77.2% | -15% (active) | 67.9% |
| COc1ccc(/C=C(\C#N)n2nnc3cc(Cl)ccc32)cc1 | 19% | 8.04% (active) | 12.6% | -33.7% (active) | 25.5% | 44.4% | 3.88% (active) | -35.8% (active) | -8.59% (active) | -11.6% (active) |
| O=C(/C=C/c1cccc(Cl)c1)c1cccc(OCCCOc2cccc(C(=O)/C=C/c3cccc(Cl)c3)c2)c1 | 37.1% | -8.65% (active) | 98.2% | 113% | 102% | 107% | 92.7% | 102% | 105% | 99.6% |
| O=S(=O)(NCCNc1nccc(-c2c(-c3ccc(F)c(O)c3)nc3occn23)n1)c1ccc(Cl)cc1 | 75.8% | 85.3% | 86% | 127% | 109% | 87.1% | 87.4% | 104% | 89% | 102% |
| CN(C)S(=O)(=O)c1cccc(C(=O)Nc2nc(-c3ccc(F)c(F)c3)cs2)c1 | 41% | 63.2% | 48.9% | 86.1% | 37.2% | 108% | 41.6% | 70.8% | 107% | 22.5% |
| CCOC(=O)c1cc(C)n(-c2ccc(C(=O)O)cc2)c1C | 75.5% | 104% | 87.6% | 76.7% | 94.6% | 92.8% | 107% | 115% | 90.8% | 89.6% |
| CCC(=C(c1ccc(OCCN2CCCCC2)cc1)c1ccc(OCCN2CCCCC2)cc1)c1ccc(Cl)cc1 | -49% (active) | -59.8% (active) | -75.4% (active) | -95.4% (active) | -90.2% (active) | -85.7% (active) | -87.9% (active) | -83.9% (active) | -77.1% (active) | -84.6% (active) |
| COc1ccc(Nc2nc(-c3cc(O)c(C)c(C)c3O)cs2)cc1 | 37.1% | 33.6% | 70.7% | 103% | 73.7% | 71.3% | 66.5% | 10.5% | 76.7% | 23% |
| Cn1c(I)c(C#CCO[Si](C)(C)C(C)(C)C)c(=O)[nH]c1=O | -11.3% (active) | 84.8% | 94.8% | 102% | 80% | 105% | 81.4% | 75.4% | 106% | 102% |
| COc1ccc(/C=C/C(=O)c2cccc(OCCCCOc3cccc(C(=O)/C=C/c4ccc(OC)c(OC)c4)c3)c2)cc1OC | 69.4% | 35.6% | 68.3% | 102% | 32.9% | 89.6% | 75.2% | 80.9% | 78.4% | 78.1% |
| CCOC(=O)C1=C(C)NC(=O)NC1c1c(Cl)n(CCCl)c2ccccc12 (stereo not given) | 102% | 77.3% | 96.7% | 101% | 112% | 104% | 103% | 98.5% | 93.1% | 97.1% |
| S=c1sc2c(Cl)nc(-c3cccnc3)nc2n1-c1ccccc1 | -27.2% (active) | -3.47% (active) | 18% | 125% | 70.6% | 87.9% | -60.2% (active) | 52.2% | 55.9% | 60.2% |
| COc1cc2nc3cc([N+](=O)[O-])ccc3c(NCCNCC(C)O)c2cc1OC (stereo not given) | -17.9% (active) | -13% (active) | -8.18% (active) | 5.11% (active) | -32.4% (active) | 20.8% | -16.5% (active) | -35.9% (active) | -1.12% (active) | 75.1% |
| CCCCNC(=O)Oc1ccc(/C(=C(/C)Cc2ccc(OC)cc2)c2ccc(OCCN3CCCC3)cc2)cc1 | -54.1% (active) | 1.62% (active) | 69.6% | 86% | 68.9% | 89.1% | 85.5% | 56.1% | 50.4% | 81.5% |
| CC(C)(C)CC(C)(C)NC(=O)Nc1ncccc1OCc1ccccc1 | 89.4% | 84.9% | 99.4% | 91.6% | 84.3% | 104% | 93.9% | 98.5% | 106% | 86.2% |
